Bioassay records from PubChem BioAssay.
Dicer processing = inhibitors of human Dicer processing of pre-microRNA; Q9UPY3; cat-ELCCA pre-miR-21 Dicer processing, chemiluminescence; hits give high values; z-score at 25 µM; actives 6% (n = 47,000); AID 1347074; in the data active = z-score above about 3, passing the limit was not always enough;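 also: plate controls were vehicle for no effect and no enzyme for full effect; higher signal means more uncleaved substrate so more Dicer inhibition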
* marks the source's active call; other numbers are inactive results. The entries come from a sample that favours hits as a whole.

SMILES	Dicer processing
Nc1nccnc1C(=O)N/N=C/c1ccccc1F	0.4
Cc1onc(-c2ccccc2)c1-c1csc(N/N=C/c2ccccc2)n1	4*
COc1ccc(N=CC2=C(Cl)c3cc(F)ccc3OC2)cc1	2.6
CCn1ncc(CNC(=O)c2cnn3c(C(F)F)cc(-c4ccc(C)cc4)nc23)c1C	0.29
CCCCOC(=O)C1=C(C)NC2=C(C(=O)CC(C)(C)C2)C1c1ccccc1Br (configuration not stated)	-1.2
COc1ccc(/C(O)=C2/C(=O)C(=O)N(CCN(C)C)C23C(=O)N(C)c2ccccc23)cc1 (configuration not stated)	1.9
O=C(O)CCSc1nnc2sc3ccccc3n12	0.75
Cc1ccc(OCCSc2nc(C)cc(=O)[nH]2)cc1	4.9*
CCOC(=O)C(NC(=O)CC)(Nc1ccccc1C)C(F)(F)F (configuration not stated)	-1.8
C#CCN=C(NS(=O)(=O)c1c(C)noc1C)SC	0.44
CCc1c(O)nc2n(c1=O)CCS2	0.36
Cc1nnc(SCC(=O)c2c[nH]c3ccccc23)n1-c1ccccc1	4.3*
O=C(O)c1cccc(Cn2ccc([N+](=O)[O-])n2)c1	-1.4
CCCS(=O)(=O)c1cc2ccccc2oc1=O	0.83
COc1ccc(Oc2c(Cl)cnn(-c3ccc([N+](=O)[O-])cc3)c2=O)cc1	-2.1
O=C(CCSc1nnc(NC2=NS(=O)(=O)c3ccccc32)s1)Nc1ccccc1	3.2*
O=C(c1cnn2c1NC(c1ccccc1)CC2C(F)(F)F)N1CCCCC1 (configuration not stated)	0.97
CCOC(=O)C1=C(C)NC2=C(C(=O)CC(c3ccccc3)C2)C1c1cc(C)sc1SC (configuration not stated)	0.21
CC(=NCc1c(C)c(C)c(C)c(C)c1C)c1ccccc1O	-0.19
COC(=O)CSc1nc(NC(C)=O)nc(C)c1Br	3.1*
CC1(C)Cc2c(sc(NC(=O)C(c3ccccc3)c3ccccc3)c2C#N)CO1	4.5*
Cc1ccnc(NS(=O)(=O)c2ccc(Br)cc2)c1	2.6
CCOC(=O)c1ccc([N+](=O)[O-])c(C)c1	-2.5
CC1=CC(C)(C)N(S(=O)(=O)c2ccc(F)cc2)c2ccc(C)cc21	-0.75
CCc1cccc(C)c1N1C(=O)CCCC1=O	-1.1
SMILES	Dicer processing
O=C(CSc1nnnn1-c1cccc(Cl)c1)Nc1ccc2c(c1)OCO2	-0.83
CC(=C/C(=O)O)/C(=C\c1ccncc1)C(=O)O	0.71
Cc1c(C)c(C)c(CSC2=NCCS2)c(C)c1C	0.2
CC(=O)c1ccc(NC(=O)CN2CCN(CC(=O)Nc3ccc(C(C)=O)cc3)CC2)cc1	1.6
N#CC(C(=O)c1ccccc1)=C1SCCCS1	1.7
Nc1nnc(SCC(=O)n2c3c(c4ccccc42)CCCC3)s1	-0.12
CN(NS(=O)(=O)c1ccc(Cl)c(Cl)c1)c1cccc(F)c1C#N	3.6*
COc1ccccc1/C=C/c1nc2ccccc2n1C	-0.47
CC(C)(C)NC(=O)NNc1nc2ccc(Cl)cc2s1	3.7*
Cc1cccn2cc(-c3cccc(S(=O)(=O)N4CC(C)OC(C)C4)c3)nc12 (configuration not stated)	-0.05
O=C(Nc1cc(Cl)cc(Cl)c1)N1CCCc2ccccc21	-0.22
CCCc1cnc(N2CCN(c3ncnc4scc(-c5ccccc5)c34)CC2)nc1	-1.7
CCN(C(=O)c1ccc2c(c1)CCO2)c1cccc2ccccc12	-0.12
CCSCCOC(=O)C1=C(C)NC2=C(C(=O)CCC2)C1c1ccccc1OCc1ccccc1 (configuration not stated)	6*
COC(=O)CSc1nc(N)nc(C)c1Cl	2.7
O=C(Nc1c(C(=O)c2ccc(F)cc2)oc2ccccc12)c1ccco1	-0.64
COc1cccc2c1OC(c1cccnc1)N1N=C(c3cc(Cl)ccc3O)CC21 (configuration not stated)	1.1
CCOc1ccc(C2c3c(oc4ccc(C)cc4c3=O)C(=O)N2c2nccs2)cc1OC (configuration not stated)	-1.7
Cc1onc(-c2ccccc2)c1CNS(=O)(=O)c1cc2ccccc2s1	-1
COc1ccc(C2N3CC4(C)CN2CC(C)(C3)C4)cc1OC (configuration not stated)	1.8
O=C1c2cccc3c(Cl)ccc(c23)C(=O)N1c1cccc(O)c1	2.8
Cc1nc(-c2ccc(C(F)(F)F)cc2)sc1Br	18*
CCC(=O)N1c2cc(Cl)ccc2-n2c(nn(C(=O)CC)c2=O)N1C(=O)CC	-1.2
CCCCC(=O)Nc1nc2ccccc2s1	-0.22
COc1ccc2c(=O)c(Oc3cc(C)cc(C)c3)c(C(F)(F)F)oc2c1	16
SMILES	Dicer processing
CCOc1ccc2c(c1)CN(c1cc(C)ccc1C)CO2	7.5
N#Cc1c(OCC(F)(F)F)ccc(Sc2ncccn2)c1OCC(F)(F)F	0.55
Cc1ccc(C)c(Nc2nc(-c3cccnc3)cs2)c1	3.3*
O=c1[nH]nc2nnc3cc(Cl)ccc3n12	-0.68
CC(C)/C(=N\OC(=O)c1ccc(C(F)(F)F)cc1)c1ccccc1	-0.99
COc1ccc(OCC(=O)Nc2ncn[nH]2)cc1	0.28
O=C(Oc1ccccc1Oc1ccc(C(F)(F)F)cc1[N+](=O)[O-])c1cc2ccccc2s1	0.44
COc1ccc(C2Oc3c(OC)cccc3C3CC(c4cc(OC)ccc4O)=NN32)c(OC)c1 (configuration not stated)	2.8
CC1(C)CC(=O)C=C(SCCS(=O)(=O)c2ccccc2)S1	1.9
Oc1ccccc1-c1nc(/C=C/c2ccc(Cl)cc2)no1	6.7*
CNC(=S)N(CCS(=O)(=O)c1ccc(Cl)cc1)Cc1cccs1	3.2*
COc1cc(O)ccc1C1Nc2c(C)cccc2-c2cc(C)nn21 (configuration not stated)	3.8*
Cc1ccc(CSc2nccc(-c3nn(-c4ccc(F)cc4)ccc3=O)n2)cc1	0.94
CCOc1ccccc1C1C(C#N)=C2N=C(N)c3ccccc3N2C2=C1C(=O)CC(C)(C)C2 (configuration not stated)	1.3
O=C(c1c(F)cccc1Cl)n1c2ccc(F)cc2c2nc3ccccc3nc21	0.17
C=CCOc1cccc(C(Nc2cc(C)ccn2)c2ccc3cccnc3c2O)c1 (configuration not stated)	8.3*
CC1=C(C(=O)OCC2CCCO2)C(c2ccc(-c3ccccc3)cc2)C2=C(CC(C)(C)CC2=O)N1 (configuration not stated)	2.5
COC(=O)c1c(NC(=O)CCSc2nnc3ccccn23)sc2c1CCC2	-1.6
CC1(C)CC(=O)c2cnc(N3CCN(Cc4ccc5c(c4)OCO5)CC3)nc2C1	1.1
COc1ccc(O)c(C2=NN3C(C2)c2cccc(OC)c2OC3c2cccc(F)c2)c1 (configuration not stated)	1.7
Cc1ccc(C)n1-c1ccc(C2(O)CCSc3ccccc32)cc1 (configuration not stated)	2.4
O=C1c2cccc3cc([N+](=O)[O-])cc(c23)C(=O)N1Cc1ccncc1	3.5*
